# Source: PubChem (National Center for Advancing Translational Sciences (NCATS))
# Cruzain inh Det = blocks cruzain activity in presence of Triton detergent | P25779 | purified cruzain, Z-FR-AMC fluorescence, 0.01% Triton | Potency, µM, without a hit: max response, negative = inhibition, usual class: inhibitors | 200,000 tested, 0.43% active | AID 1478;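 further: plate controls were neutral wells for no effect and buffer without enzyme for full effect; nearly all actives have a fitted effect of over 40% in size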
# Target sequence (P25779 123-467 limits assumed): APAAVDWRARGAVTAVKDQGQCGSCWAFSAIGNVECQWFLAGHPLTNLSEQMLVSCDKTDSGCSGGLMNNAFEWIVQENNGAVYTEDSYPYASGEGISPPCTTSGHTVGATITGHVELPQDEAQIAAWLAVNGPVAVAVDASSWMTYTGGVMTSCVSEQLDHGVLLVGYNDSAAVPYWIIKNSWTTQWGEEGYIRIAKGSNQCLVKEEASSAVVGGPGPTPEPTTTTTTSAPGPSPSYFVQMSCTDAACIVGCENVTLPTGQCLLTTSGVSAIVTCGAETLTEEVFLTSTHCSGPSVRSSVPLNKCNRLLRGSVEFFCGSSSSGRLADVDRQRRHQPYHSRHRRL
#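 Z-FR-AMC hydrolysis (2 uM substrate) by cruzain (1.5 nM) monitored kinetically at ex 360/em 450 nm after 15 min room-temperature compound exposure; 0.01% Triton X-100, pH 5.5, 5 mM DTT.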
# Cruzain inh noDet = inhibitors of Trypanosoma cruzi cruzain without detergent; purified cruzain, Z-FR-AMC fluorescence, no detergent; P25779; 200,000 tested, 2.3% active; AID 1476; Potency, µM, for the others: max response, negative = inhibition, usual class: inhibitors;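 further: plate controls were enzyme without inhibitor for no effect and buffer without enzyme for full effect; nearly all actives have a fitted effect of over 40% in size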
#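 Purified cruzain at 1.5 nM, pre-incubated 15 min with compound at room temperature in 100 mM sodium acetate pH 5.5, 5 mM DTT, 0.00005% Triton X-100. Reaction started with 2 uM Z-FR-AMC; AMC fluorescence increase over 60 s gives rate.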
# Giardia FBPA inh-1 = inhibitors of Giardia lamblia fructose-1,6-bisphosphate aldolase; Potency, µM (doses to about 59.6 µM), for the others: at the highest dose activity, negative = inhibition, most hits filed as inhibitors; 290,000 tested, 0.71% active; AID 2451; A8B2U2; purified Giardia FBPA; further: nearly all actives have a fitted effect of over 55% in size
#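 Giardia FBPA (40 nM reagent) was preincubated 10 min at RT with compound (up to 57.5 uM final), then substrate plus GAPDH/TPI/NAD/arsenate coupling system with diaphorase/resazurin was added; resorufin fluorescence (525/598 nm) was read after 20 min.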
# Giardia growth = inhibitors of Giardia lamblia growth. shares compounds with Giardia FBPA inh-1. Giardia lamblia trophozoite growth inhibition. Potency, µM (top dose mostly 57.5 µM), inactives show at the top dose activity change, negative = inhibition, usual class: inhibitors. 1,500 tested, 5% active;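 further: trophozoites exposed to compound for 48 h at 37 °C; nearly all actives have a fitted effect of over 70% in size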
# Mammalian tox = counter-screen for Giardia aldolase inhibitors: mammalian cell toxicity; mammalian cell viability counter-screen, qHTS; 1,500 tested, 4% active; Potency, µM (top dose mostly 57.5 µM), for the others: at the top dose viability change, negative = toxicity, usual class: inhibitors; AID 2786; shares compounds with Giardia FBPA inh-1;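 further: Chinese hamster ovary cells used as mammalian cytotoxicity surrogate; viability measured as cellular ATP by luminescence; compound exposure lasted 48 h before reading; nearly all actives have a fitted effect of over 60% in size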
# Giardia FBPA inh-2 = confirmation of Giardia fructose-bisphosphate aldolase inhibitors | shares compounds with Giardia FBPA inh-1 | purified Giardia aldolase enzyme activity, qHTS | Potency, µM (highest dose often 57.5 µM), inactives show at the highest dose activity change, negative = inhibition, most hits filed as inhibitors | 1,500 tested, 5% active; further: nearly all actives have a fitted effect of over 45% in size
# Rabbit aldolase = rabbit FBP aldolase inhibition by Giardia aldolase hits; shares compounds with Giardia FBPA inh-1; Rabbit muscle FBPA enzyme inhibition, selectivity counter-screen; Potency, µM (top dose mostly 57.5 µM), without a hit: top-dose activity, negative = inhibition, actives largely listed as inhibitors; 1,500 tested, 4% active; further: nearly all actives have a fitted effect of over 60% in size
# Target sequence (P00883 whole entry, looked up): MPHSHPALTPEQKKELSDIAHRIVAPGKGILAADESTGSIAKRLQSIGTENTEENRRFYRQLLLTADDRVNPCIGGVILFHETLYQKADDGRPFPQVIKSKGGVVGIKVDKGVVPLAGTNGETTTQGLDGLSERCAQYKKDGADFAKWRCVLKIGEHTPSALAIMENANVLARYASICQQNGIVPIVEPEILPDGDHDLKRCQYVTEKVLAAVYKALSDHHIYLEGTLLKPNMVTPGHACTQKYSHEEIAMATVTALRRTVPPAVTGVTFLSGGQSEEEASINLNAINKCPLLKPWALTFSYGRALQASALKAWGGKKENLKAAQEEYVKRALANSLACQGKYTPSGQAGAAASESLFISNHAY
# GAPDH counter = counter-screen for Giardia aldolase inhibitors: GAPDH coupling enzyme; shares compounds with Giardia FBPA inh-1; 1,500 tested, 6% active; Potency, µM (titrated, usually from 57.5 µM), for the others: top-dose activity change, negative = inhibition, usual class: inhibitors; GAPDH coupling enzyme counterscreen, biochemical, qHTS; further: nearly all actives have a fitted effect of over 55% in size
# Numbers without * were called inactive; u = inconclusive; x = not tested or not shown; [ ] = another dose, or the depositor's remark. Only a selection was taken, and hits are over-represented in it overall. The call rests on the fitted dose curve; in most records, active means well fitted curve in the direction sought with a large enough effect; inconclusive means small, poorly fitted or top-dose-only effect, or another doubt; inactive means no such curve, though single readings can be large; an effect the other way counts as inactive or inconclusive. Unless noted, on the % scale 0 is the no-effect control and ±100 the full control effect; potency means the concentration at half of the fitted maximal effect.
SMILES,Cruzain inh Det,Cruzain inh noDet,Giardia FBPA inh-1,Giardia growth,Mammalian tox,Giardia FBPA inh-2,Rabbit aldolase,GAPDH counter
COc1ccc(C(=O)On2c(-c3ccc(Br)cc3)nc3ccccc3c2=O)cc1,-2%,u,7%,x,x,x,x,x
CC(C)(N)C(=O)N[C@@H]1C(=O)N2[C@@H]1SC(C)(C)[C@H]2C(=O)O,1%,9%,x,x,x,x,x,x
O=C(COC(=O)c1ccc(O)cc1)Nc1ccccc1[N+](=O)[O-],x,x,3%,x,x,x,x,x
O=S(=O)(c1ccc2nc(Nc3ccc(F)cc3)ccc2c1)N1CCCC1,1%,-4%,x,x,x,x,x,x
COc1cccc2c1C(=O)c1c(O)c3c(c(O)c1C2=O)C[C@@](O)(C(=O)CO)C[C@@H]3OC1C[C@@H](N)[C@H](O)[C@H](C)O1 (stereo partly drawn),-6%,u,u,x,x,x,x,x
O=C(O)CSc1nnc(NC(=O)CN2CCOCC2)s1,x,x,5µM*,-5%,0%,3%,11%,11%
Cc1cc2c(cc1S(=O)(=O)CCC(=O)N1CCCC(C)C1)OCC(=O)N2 (stereo not drawn),-8%,u,x,x,x,x,x,x
Cc1nc(NC(=O)CN2CCCCC2)sc1C(=O)N(C)C,x,x,3.2µM*,-7%[38.3 µM],4%,-9%,8%,-5%
Cc1nnc(SCc2cc(=O)[nH]c(=S)[nH]2)s1,x,x,7.9µM*,-25%,0%,5%,7%,13%
Cc1c(Cl)cccc1-n1nnc(-c2nc(-c3ccc4c(c3)OCO4)no2)c1C,3%,3%,x,x,x,x,x,x
Cc1cc(C)cc(NC(=O)C(NS(=O)(=O)c2cccc3nsnc23)c2ccccc2)c1 (stereo not drawn),-8%,0%,x,x,x,x,x,x
N=C(c1ccc2ccccc2c1)c1ccccc1Cc1ccccc1,3%,-12%,x,x,x,x,x,x
Nc1ccc(S(=O)(=O)NCc2nccs2)cc1,-1%,0%,x,x,x,x,x,x
CCOc1ccc(NC(=O)Cn2c(=O)c(CNc3ccc(OC)cc3)cc3ccc(OC)cc32)cc1,-5%,-23%,x,x,x,x,x,x
C=C1CC[C@H](O)C/C1=C/C=C1\CCC[C@]2(C)[C@H]1CC[C@H]2[C@@H](C)/C=C\[C@@H](C)C(C)C,3%,11%,-9%[21.7 µM],x,x,x,x,x
COc1ccc2cc3cc(C(=O)NCCN4CCc5ccccc5C4)oc3nc2c1,u,u,18µM*,75%,-14%,-1%,-2%,4%
CCc1nnc(N/N=C/c2ccccc2Cl)n1N,-4%,3%,18µM*,u,3%,-26%,-15%,-19%
CC(C)(C)c1ccccc1OCCCCCn1ccnc1,x,x,18µM*,68%,8%,-14%,-20%,-13%
C[C@]12CC[C@@H]3c4cc(O)c(O)cc4CC[C@H]3[C@@H]1CC[C@@H]2O,x,x,16µM*,7%,-15%,4µM*,u,-29%
C[C@@H]1OC(Oc2ccccc2-c2cc(=O)c3c(O)cc(O)c([C@@H]4O[C@H](CO)[C@@H](O)[C@H](O)[C@H]4O)c3o2)[C@H](O)[C@H](O)[C@H]1O (stereo partly drawn),x,x,0%,x,x,x,x,x
O=C(O)C(Cc1ccccc1)Cc1ccccc1,-1%,3%,x,x,x,x,x,x
Cc1cc(C)nc(N/N=C/c2ccc(Cl)cc2)n1,x,x,11µM*,-23%,5%,3%,2%,-5%
CC(=O)OC1C=C[C@@H](OC(C)=O)C1 (stereo partly drawn),x,x,7%,x,x,x,x,x
Cc1cc(C)nc(N/N=C/C2=C(N3CCOCC3)C(=C\c3ccc(Cl)cc3)/CC2)n1,-10%,-21%,-13%,x,x,x,x,x
COc1ccc2cc(C(N)=O)/c(=N\NC(=O)c3ccccc3)oc2c1,x,x,0%,x,x,x,x,x
SMILES,Cruzain inh Det,Cruzain inh noDet,Giardia FBPA inh-1,Giardia growth,Mammalian tox,Giardia FBPA inh-2,Rabbit aldolase,GAPDH counter
CC[C@H](C)[C@H](N)C(=O)N[C@H](C(=O)N[C@@H](CO)C(=O)N[C@@H](C)C(=O)N[C@H](C(=O)N[C@H](C(=O)NCC(=O)N[C@H](C(=O)N[C@@H](CC(C)C)C(=O)O)[C@@H](C)CC)C(C)C)C(C)C)[C@@H](C)CC,x,x,1%,x,x,x,x,x
COc1ccc(C2CC(=O)N3CN(c4ccc(C)c(Cl)c4)CSC3=C2C#N)cc1 (stereo not drawn),-6%,-17%,u,x,x,x,x,x
CCc1cccc(NC(=O)CN(c2ccc(C)cc2)S(=O)(=O)c2cccs2)c1,-9%,-13%,x,x,x,x,x,x
CN(C)CCNS(=O)(=O)N(C)C,0%,6%,x,x,x,x,x,x
CCN(CC)CCCNC(=O)c1ccc2nc(CCc3ccccc3)oc2c1,-1%,-3%,x,x,x,x,x,x
COc1ccc(Cn2ccnc2SCC(=O)Nc2cc(C(F)(F)F)ccc2Cl)cc1,-11%,5%,x,x,x,x,x,x
Cn1c(=O)c(C(=O)Nc2ncccc2O)c(O)c2ccccc21,0%,u,8.9µM*,7%[10.4 µM],-5%,u,u,-14%
Cc1ccc(NC(=O)C(=O)NCC(c2cccnc2)N2CCN(Cc3ccccc3)CC2)cc1F (stereo not drawn),-2%,-15%,x,x,x,x,x,x
COc1ccc(CN2CCCCCC2)cc1,x,x,-21%,x,x,x,x,x
CC(=O)c1ccc(N=Nc2c(C)[nH]n(-c3ccccc3)c2=O)cc1,x,x,7.1µM*,u,-2%,5%,4%,5%
Cc1ccc2oc(-c3cc(NC(=O)c4ccc5c(c4)OCCO5)cc(C)c3O)nc2c1,1%,-4%,x,x,x,x,x,x
CN1CCc2c(sc(/N=C/c3c[nH]c4ccccc34)c2C#N)C1,x,x,18µM*,14%[10.4 µM],-16%,-25%,-19%,u
CSCCC(NC(=O)C12CC3CC(CC(C3)C1)C2)C(=O)OCC(=O)c1ccc(C)cc1 (stereo not drawn),-2%,14%,5%,x,x,x,x,x
CNC(=O)c1cc2cccc(OC)c2oc1=O,-3%,-7%,0%,x,x,x,x,x
CN(C)S(=O)(=O)c1ccc(NC(=O)CN2CCCCCC2)cc1,x,x,-3%,x,x,x,x,x
Cc1[nH]c(=S)c(C#N)c(-c2ccco2)c1C(=O)N(C)C,x,x,20µM*,u,8%,-2%,-3%,0%
COc1ccc(Br)cc1CN1CCN(Cc2c[nH]c3ccccc23)CC1,x,x,14µM*,16µM*,-16%,2%,9%,5%
Cn1c(=O)c2c(nc(C(=N)SCC(=O)O)n2C)n(C)c1=O,-15%,-10%,x,x,x,x,x,x
C/C=C1\COC(C(=O)NCc2cccc(OC)c2OC)(C(F)(F)F)C=C1C=C(C)C (stereo not drawn),x,x,-3%,x,x,x,x,x
O=[N+]([O-])c1cccc(CN2CCN(Cc3ccc(Cl)cc3)CC2)c1,x,x,18µM*,u,-11%,6%,2%,9%
OC(CNc1ccccc1)Cn1ccc2ccccc21 (stereo not drawn),x,x,18µM*,u,-4%,-4%,1%,4%
NC(=S)N/N=C/c1ncc(C(F)(F)F)cc1Cl,x,x,6.3µM*,3%[10.4 µM],u,-18%,4%,u
COc1ccc(Br)cc1CN1CCN(CCO)CC1,-3%,-4%,-7%,x,x,x,x,x
Cc1ccc(NC(=O)CN2CCN(C)CC2)cc1Br,x,x,16µM*,u,2%,0%,3%,5%
COc1cc(/C=C2\SC(=S)N(CC(=O)Nc3ccccn3)C2=O)cc(OC)c1OC,-13%,-2%,-4%,x,x,x,x,x
COc1ccc(NC(=O)Cn2c(=O)n(-c3ccc(OC)cc3)c(=O)c3sc4ccccc4c32)cc1,4%,1%,x,x,x,x,x,x
Cc1cc(Sc2nc(N)ncc2[N+](=O)[O-])ncn1,x,x,18µM*,-6%[10.4 µM],u,1%,15%,0%
